SMILES strings stand for the structures. Results filed as inconclusive are left out. A structure can be active in one record and inactive in another. Calls of active or inactive are those of the source. Rule for the calls: active = hit-call score of the fitted dose curve at least 0.9, where 1 is the maximum; inconclusive = response in the unintended direction; inactive = score below 0.9.

In the first experiment the test system is turtle Estrogen Receptor (ESR1), gene 101933533. Description: ATG_trERa_XSP1: Attagene TRANS-FACTORIAL Multi-Species (XSP1) HepG2 Assay for turtle Estrogen Receptor (ESR1) (AID 2283781). In outline: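 Transfect HepG2 with reporter units → dose chemical 24 h (medium has 3 nM 6-alpha-fluorotestosterone) → isolate RNA, RT-PCR → FAM primer extension, HpaI digest → capillary electrophoresis; gain of signal vs DMSO.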
For the compound `CC/C(=C(/CC)c1ccc(O)cc1)c1ccc(O)cc1`, the AC50 is 0.0379 nM (active).
Same read-out and setting: with `C[C@]12CC[C@@H]3c4ccc(O)cc4CC[C@H]3[C@@H]1CCC2=O` the figure was 3.09 nM (active).
For the compound `Cc1c2ccccc2c(C)c2c1ccc1ccccc12`, the AC50 is 15700 nM (active).
As to `CC(C)(c1cc(Br)c(O)c(Br)c1)c1cc(Br)c(O)c(Br)c1`, the compound was called inactive.

System in the next experiment: not listed separately
Description: ACEA_ER_AUC_viability: ACEA Biosciences xCELLigence Real-Time Cell Analysis on Estrogen Receptor Agonism for Viability (AID 2283782).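 Note: hit means loss of impedance signal meaning reduced cell growth or viability.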 The method in brief: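 Read-out: real-time electrical impedance (RT-CES) area under curve, loss of signal taken as reduced viability, normalized to DMSO baseline. T-47D cells, charcoal-stripped serum medium, compounds up to 100 uM final, continuous exposure, 80 h.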
Regarding `CCN(Cc1cccc(S(=O)(=O)O)c1)c1ccc(C(=C2C=CC(=[N+](CC)Cc3cccc(S(=O)(=O)O)c3)C=C2)c2ccccc2S(=O)(=O)[O-])cc1`, the result was inactive.
In the case of `CCCCCCCCCCCO`, the AC50 is 50 µM (active).
Take `O=C(O)c1ccccc1-n1cc(C(=O)O)c(=O)c2cc(Nc3c(F)cc(F)cc3Cl)c(Cl)cc21`: the result was inactive.
Turning to `CCCCCc1ccc(N)cc1`, the AC50 was 50 µM (active) and the result was inactive.
As to `CC/C(=C(/CC)c1ccc(O)cc1)c1ccc(O)cc1`, the AC50 was 50 µM (active) and the compound was classed as inactive.
Consider `Clc1ccccc1C(c1ccccc1)(c1ccccc1)n1ccnc1`, for which the AC50 is 27.6 µM (active).
Same read-out and setting: with `COc1ccc2cc(S(=O)(=O)N[C@H](CC(=O)N[C@H](Cc3ccc(CN4[C@H](C)CCC[C@@H]4C)cc3)C(=O)N(C)C(C)C)c3ccc4c(c3)OCO4)ccc2c1` the figure was 10.8 µM (active); with `CN(C[C@@H](CC[N+]12CCC(C3CCCCC3)(CC1)CC2)c1ccc(Cl)c(Cl)c1)C(=O)c1cc(C(F)(F)F)cc(C(F)(F)F)c1`, 10.6 µM (active).
In the case of `Cc1cccc2ccccc12`, the call was inactive.
With `CCCCCCCCCCCCO`, the AC50 is 68.3 µM (active).
Take `CCCOC(=O)c1cc(O)c(O)c(O)c1`: the compound was called inactive.
With `NCc1cccc(C2CCN(C(=O)c3ccc(C#Cc4ccccc4F)o3)CC2)c1`, the AC50 is 7.73 µM (active).
